Broadly, the AC50 is the concentration giving half of the maximal activity seen.

Calls of active or inactive are those of the source. The calls were made as follows: active = hit-call score of the fitted dose curve at least 0.9, where 1 is the maximum; inactive = score below 0.9.

The target in this assay is human p38beta (SAPK2) CMGC Kinase, MAPK11 (gene 5600) (UniProt Q15759). The assay is described as follows: ERF_KP_ENZ_hMAPK11: Eurofins (ERF) Enzymatic Radiometric [10 uM ATP] KinaseProfiler LeadHunter Assay for human p38beta (SAPK2) CMGC Kinase. As for the experimental part: ERF_KP_ENZ_hMAPK11 is a biochemical, single-readout assay that uses extracted gene-proteins in a cell-free assay. Measurements were taken 0.66 hour after chemical dosing in a 96-well plate. See SAPK2 (p38beta) Human CMGC Kinase Enzymatic Radiometric Assay [10 uM ATP], KinaseProfiler.ERF_KP_ENZ_hMAPK11 is an assay component calculated from the ERF_KP_ENZ_hMAPK11 assay. It is designed to measure enzyme activity using a type of enzyme reporter as detected by scintillation counting with radiometry technology.Data from the assay component ERF_KP_ENZ_hMAPK11 was analyzed at the assay endpoint, ERF_KP_ENZ_hMAPK11, in the positive analysis fitting direction relative to DMSO as the negative control and baseline of activity. Using a type of enzyme reporter, loss-of-signal activity can be used to understand changes in enzymatic activity as they relate to gene MAPK11. To generalize the intended target to other relatable targets, this assay endpoint is annotated to the kinase intended target family, where the subfamily is serine/threonine kinase.
Chain of human p38beta (SAPK2) CMGC Kinase, MAPK11 (gene 5600) (Q15759 whole entry, looked up): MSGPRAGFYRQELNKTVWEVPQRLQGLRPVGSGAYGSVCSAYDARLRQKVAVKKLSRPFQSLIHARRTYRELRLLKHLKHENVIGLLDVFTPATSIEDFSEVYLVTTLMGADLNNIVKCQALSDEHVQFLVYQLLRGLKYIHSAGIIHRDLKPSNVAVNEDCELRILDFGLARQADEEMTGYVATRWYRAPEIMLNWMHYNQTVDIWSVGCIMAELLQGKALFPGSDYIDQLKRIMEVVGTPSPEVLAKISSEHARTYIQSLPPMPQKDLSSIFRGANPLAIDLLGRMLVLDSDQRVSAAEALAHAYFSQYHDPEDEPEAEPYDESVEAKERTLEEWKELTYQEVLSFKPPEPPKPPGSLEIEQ
SAPK2b (h) is incubated with 25 mM Tris pH 7.5, 0.02 mM EGTA, 0.33 mg/mL myelin basic protein, 10 mM MgAcetate and [gamma-33P]-ATP (specific activity and concentration as required). The reaction is initiated by the addition of the Mg/ATP mix. […]
With `O=C(/C=C/c1ccc(O)cc1)CC(=O)/C=C/c1ccc(O)cc1`, the AC50 was 0.293 nM (active).
